According to PubChem BioAssay (NCATS):
Inconclusive results are not listed. Unmarked numbers belong to inactive results. Calls of active or inactive are those of the source. Calls come from the whole dose curve; as a rule, active = well fitted cell-killing curve with a large enough effect; inconclusive = small, poorly fitted or top-dose-only effect; inactive = flat fitted curve, though single readings scatter.

assay: Quantitative highthroughput screen to assess conditional lethalithy of NOMO1 cells grown in RPMI1640 with dialyzed fetal bovine serum (RPMI+ds) (AID 1963877); details: NOMO1 in RPMI+dialyzed FBS viability, ATP luminescence, 48 h; series mostly up to 45.8 µM; viability: at the top concentration; note: nearly all actives have a fitted effect of over 30% in size;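 for viability: 100% = DMSO control wells and 0% = empty wells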
In short: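 Each medium arm—HPLM with 10% dialyzed FBS, or RPMI1640 with 5 mM glucose and 10% untreated or dialyzed FBS—was screened against an 11-point, 3-fold compound titration for 48 h at 37 °C, with CellTiter-Glo luminescence as endpoint.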
Potency is the fitted concentration of half-maximal effect.

Row | Compound | Potency | viability [%]
1 | NS(=O)(=O)OC[C@@H]1C[C@@H](n2ccc3c(N[C@H]4CCc5ccccc54)ncnc32)C[C@H]1O | 526 nM (active) | 
2 | CCC(=O)N[C@H]1CC[C@H](C(=O)N(C)c2ccc(-c3nc4ccccc4o3)cc2)C1 |  | 92.6
3 | CCNC(=O)[C@H]1O[C@@H](n2cnc3c(N)nc(NCCc4ccc(CCC(=O)O)cc4)nc32)[C@H](O)[C@H]1O |  | 98.6
4 | CC(C)(C)OC(=O)N[C@H]1CCCCCC=C[C@@H]2C[C@@]2(C(=O)NS(=O)(=O)C2CC2)NC(=O)[C@@H]2C[C@@H](OC(=O)N3Cc4cccc(F)c4C3)CN2C1=O |  | 101
5 | CC(C)CN(C[C@@H](O)[C@H](Cc1ccccc1)NC(=O)O[C@H]1CO[C@H]2OCC[C@H]21)S(=O)(=O)c1ccc(N)cc1 |  | 97.6
6 | Cc1nc(NC(=O)N2CCC[C@@H]2C(N)=O)sc1-c1ccnc(C(C)(C)C(F)(F)F)c1 | 2640 nM (active) | 
7 | CC(C)(C)NC(=O)[C@H]1CN(Cc2cccnc2)CCN1C[C@@H](O)C[C@@H](Cc1ccccc1)C(=O)N[C@H]1c2ccccc2C[C@H]1O |  | 76.9
8 | Cc1c(Cn2c(C)nc3c(C(=O)O)cc(N4CCOCC4)cc32)cccc1C(F)(F)F |  | 85
9 | C=CC1=C(C(=O)O)N2C(=O)[C@@H](NC(=O)C(=NO)c3csc(N)n3)[C@H]2SC1 |  | 87.2
10 | C[C@]12CCC(=O)C=C1CC[C@@H]1[C@H]2[C@@H](O)C[C@@]2(C)[C@H]1CC[C@]2(O)C(=O)CO |  | 106
11 | O=c1c2ccccc2nc2n1CCc1c-2[nH]c2ccccc12 |  | 91.4
12 | CC1(C)OC2CC3C4CC(F)C5=CC(=O)C=CC5(C)C4C(O)CC3(C)[C@]2(C(=O)CO)O1 (stereo partly specified) |  | 104
13 | O=C1Nc2ccc(I)cc2C1=Cc1cc(Br)c(O)c(Br)c1 |  | 91.2
14 | CC(=O)OCC(=O)[C@@]12N=C(C)O[C@H]1C[C@H]1[C@@H]3CCC4=CC(=O)C=C[C@]4(C)[C@@H]3[C@@H](O)C[C@@]12C |  | 89.1
15 | COC1=C2C[C@@H](C)C[C@H](OC)[C@@H](O)[C@@H](C)C=C(C)[C@H](OC(N)=O)[C@@H](OC)C=CC=C(C)C(=O)NC(=CC1=O)C2=O | 20900 nM (active) | 
16 | CN(N=O)C(=O)N[C@H]1C(O)OC(CO)[C@@H](O)[C@H]1O (stereo partly specified) |  | 84.6
17 | OCC(O)C(O)C(O)CO (stereo unspecified) |  | 113
18 | Cc1ccc(C2=Nc3ccc(Cl)cc3OC2)cc1 |  | 91.4

Row | Compound | Potency | viability [%]
19 | Cc1cc(CS(=O)(=O)c2ccccc2)cc(OCc2ccc(CN3CCC[C@H]3CO)cc2)c1 | 1320 nM (active) | 
20 | C=CCNC1=C2C[C@@H](C)C[C@H](OC)[C@@H](O)[C@@H](C)C=C(C)[C@H](OC(N)=O)[C@@H](OC)C=CC=C(C)C(=O)NC(=CC1=O)C2=O | 5900 nM (active) | 
21 | CNC(=O)[C@H](CC1=CN=C2C=CCC=C12)NC(=O)[C@@H](CC(=O)NO)CC(C)C | 8330 nM (active) | 
22 | NC(=O)c1cccc(N)c1 |  | 97.3
23 | O=C(C=Cc1ccc(/C=C/C(=O)Nc2ccc(C3=NCCN3)cc2)cc1)Nc1ccc(C2=NCCN2)cc1 |  | 93.9
24 | CC(=O)[C@]1(O)Cc2c(O)c3c(c(O)c2[C@@H](O[C@H]2C[C@H](N)[C@@H](O)[C@H](C)O2)C1)C(=O)c1ccccc1C3=O | 3720 nM (active) | 
25 | COc1ccc2ccc(=O)oc2c1CC=C(C)C |  | 87.8
26 | COc1ccc(C(C)=O)c(O)c1 | 2960 nM (active) | 
27 | Cn1cc(-c2ccc3nnc(C(F)(F)c4ccc5ncccc5c4)n3n2)cn1 |  | 89.7
28 | Fc1ccc(C(c2ccc(F)cc2)N2CCN(CC=Cc3ccccc3)CC2)cc1 |  | 109
29 | N#CC(=C(O)c1ccc(Cl)cc1Cl)c1nc2cc(Cl)ccc2c(=O)[nH]1 |  | 105
30 | CC(C)c1nn(-c2c(Cl)cccc2Cl)c2nc(Cc3ccc(OCCO)cc3)[nH]c(=O)c12 | 105 nM (active) | 
31 | NC(=O)c1nnn(Cc2cc(Cl)c(C(=O)c3ccc(Cl)cc3)c(Cl)c2)c1N |  | 88.1
32 | OC(CN1CCN(c2cccc(Cl)c2)CC1)C(c1ccccc1)c1ccccc1 (stereo unspecified) | 1050 nM (active) | 
33 | Cc1ccc(Nc2cc(-c3cccc(N4C(=O)c5ccccc5C4=O)c3)ncn2)cc1NS(C)(=O)=O |  | 80.1
34 | C=C1C[C@@]2(O)O[C@@]3(C[C@H]2C(C)C)[C@H](C)CC[C@H]13 |  | 104
35 | CC(C=CC=C(C)C=CC1=C(C)CCCC1(C)C)=CC=CC=C(C)C=CC=C(C)C=CC1=C(C)CCCC1(C)C |  | 92
36 | N#CC(=C1Nc2ccccc2S1)c1ccnc(OCc2ccc(CN3CCOCC3)cc2)n1 | 8330 nM (active) | 
